Results on five compounds are retold here after PubChem BioAssay.

Active and inactive are the calls of the source. Unless noted, how the calls were made is not given here.

Test [1] in a line: compounds binding Alexa647 anti-His antibody – biochemical, small-molecule microarray, 635 nm fluorescence, artefact control for SMM control protein annotation, primary screen (AID 1128).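 Further: score merges feature fluorescence with signal-to-noise for each printed compound spot.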 Conditions: higher = more signal.
Test [2] concerns Human papillomavirus type 1a E7 protein (residues 1-88). Description: HPV1a E7 small-molecule binders, primary screen, biochemical, small-molecule microarray, residues 1-88, 635 nm (AID 1129). Conditions: small-molecule microarray binding, fluorescence 635 nm; higher = more signal.
The target in test [3] is Focal adhesion kinase 1 (Homo sapiens) (UniProt Q05397). Description: PTK2 protein binding on printed compound slides – biochemical, small-molecule microarray, 635/667 nm fluorescence, BSA, DTT, primary screen (AID 1130).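 Further: composite of spot emission at 667 nm and signal to noise over triplicate slides.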 To be noted: 635 nm fluorescence, higher = more signal.
Test [4] relates to Fibrinogen (Alexa647-labelled). Description: Alexa647-fibrinogen binding to printed small molecules – biochemical, small-molecule microarray, 635/667 nm fluorescence, artefact control for SMM control-protein annotation, profiling panel (AID 1131).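 Further: z-score merges 667 nm fluorescence with per-spot signal-to-noise over triplicate slides.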 Conditions: fibrinogen-A647 binding fluorescence, higher = more signal.
Test [5] addresses Follistatin (Homo sapiens) (UniProt P19883). Description: FST protein binding to printed compounds – biochemical, small-molecule microarray, 635/667 nm fluorescence, primary screen (AID 1132). To be noted: 635 nm fluorescence, higher = more signal.
Test [6] concerns the target Fibroblast growth factor 2 (Homo sapiens) (UniProt P09038). Description: basic fibroblast growth factor binding to printed compounds – biochemical, small-molecule microarray, 635/667 nm fluorescence, primary screen (AID 1133). Conditions: FGF2, fluorescence 635/667, higher = more signal.
A short description of test [7]: JC-1 mitochondrial potential readout, lung cancer cells – cell-based, A549, JC-1 fluorescence, basal, 24 h, 100 nL, profiling panel (AID 1138).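 Further: A549 lung adenocarcinoma cells under basal conditions with no added stimulus; test concentration not given here.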 To be noted: higher = more signal.
Test [8] concerns Lefty1. The test is described as follows: Lefty1 protein binding to printed compounds – biochemical, small-molecule microarray, 635/667 nm fluorescence, primary screen (AID 1139). To be noted: fluorescence 635/667, higher = more signal.
The subject of test [9] is wheat germ agglutinin (Triticum aestivum), Alexa647-labelled. Description: Alexa647-WGA lectin binding to printed small molecules – biochemical, small-molecule microarray, 635/667 nm fluorescence, artefact control for SMM control-protein annotation, profiling panel (AID 1140).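 Further: score merges 667 nm feature emission with signal to noise over triplicate slides.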 Conditions: WGA-A647 binding, 635 nm fluorescence, higher = more signal.
For test [10], the target named is Luciferin 4-monooxygenase (Photinus pyralis) (UniProt P08659). Description: inhibition of purified Photinus pyralis luciferase – biochemical, luminescence, purified enzyme, 2006 set, primary screen (AID 1141).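 Further: cell-free assay with purified firefly luciferase at 100 ng per well in PBS; test concentration not given here.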 Conditions: purified firefly luciferase, SteadyGlo luminescence, 30 min; higher = more signal, called active from +8 up or from −8 down.
For test [11], the system named is Wnt5a (protein binding on small-molecule microarray). The test is described as follows: small molecules binding Wnt5a protein – biophysical, small-molecule microarray, 635/667 nm fluorescence, primary screen (AID 1142).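 Further: fluorescence read at 667 nm with signal to noise per printed feature.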 To be noted: 635 nm fluorescence, higher = more signal.
Test [12] in a line: ATP-based viability of Huh7 replicon cells – cell-based, CellTiter-Glo luminescence, basal, 48 h, cytotoxicity control for HCV replication inhibitor project, primary screen (AID 1143).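 Further: Huh7 hepatoma cells carrying a hepatitis C replication reporter with no stimulus; test concentration not given here.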 To be noted: higher = more signal, called active from +8 up or from −8 down.
The nature of test [13]: Pseudomonas biofilm growth suppression – PAO1 strain, BacTiter-Glo luminescence, LB-PBS, primary screen (AID 1144). Conditions: P. aeruginosa PAO1 biofilm, 12 h, higher = more signal.
The nature of test [14]: basal CRE-LacZ reporter activity in PC12 – cell-based, unstimulated, primary screen (AID 1145). Conditions: no forskolin, luminescence, 4.5 h, higher = more signal, called active from +8 up or from −8 down.
A short description of test [15]: forskolin-driven CRE-LacZ activity in PC12 – cell-based, CRE-LacZ reporter, forskolin-stimulated, primary screen (AID 1146).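 Further: PC12 cells with 6xCRE LacZ reporter stimulated by forskolin 10 µM; beta-galactosidase reporter signal reflecting CREB driven transcription.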 To be noted: luminescence, 4.5 h, higher = more signal, called active from +8 up or from −8 down.
Test [16] deals with Streptavidin (Streptomyces avidinii) (UniProt P22629). Description: compounds binding control protein streptavidin – biophysical, small-molecule microarray, 635/667 nm fluorescence, artefact control for SMM compound annotation, primary screen (AID 1147).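 Further: signal reflects streptavidin binding to arrayed compounds as a control protein.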 Conditions: higher = more signal.
The nature of test [17]: probe aInhba binding on compound microarray – biochemical, small-molecule microarray, 635/667 nm fluorescence, primary screen (AID 1148).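 Further: score merges 667nm spot fluorescence with signal-to-noise for antibody binding to printed compounds.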 To be noted: higher = more signal.
Test [18] deals with Torsin-1A (Homo sapiens) (UniProt O14656). The test is described as follows: TOR1A wild-type binding on microarray – cell lysate, small-molecule microarray, lysate, 635/667 nm, primary screen (AID 1149). To be noted: COS7 hTOR1A-WT lysate, 635 nm fluorescence, higher = more signal.
For test [19] the target is unchanged. Description: torsin A mutant lysate binding on microarrays – cell lysate, small-molecule microarray, COS7 lysate, 635/667 nm fluorescence, primary screen (AID 1150).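 Further: score pools 667 nm emission and signal to noise measuring lysate protein binding.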 To be noted: COS7 hTOR1A mutant lysate, 635 nm fluorescence, higher = more signal.
Test [20] relates to Sonic hedgehog protein (Shh). Description: Sonic hedgehog microarray binding compounds – biochemical, small-molecule microarray, 635/667 nm fluorescence, primary screen (AID 1151).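 Further: Shh protein binding to compounds spotted on small-molecule microarray slides; score combines spot fluorescence intensity with signal-to-noise across triplicate slides.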 Conditions: 635 nm fluorescence, higher = more signal.

Focal adhesion kinase 1 (Homo sapiens), sequence (Q05397 whole entry, looked up): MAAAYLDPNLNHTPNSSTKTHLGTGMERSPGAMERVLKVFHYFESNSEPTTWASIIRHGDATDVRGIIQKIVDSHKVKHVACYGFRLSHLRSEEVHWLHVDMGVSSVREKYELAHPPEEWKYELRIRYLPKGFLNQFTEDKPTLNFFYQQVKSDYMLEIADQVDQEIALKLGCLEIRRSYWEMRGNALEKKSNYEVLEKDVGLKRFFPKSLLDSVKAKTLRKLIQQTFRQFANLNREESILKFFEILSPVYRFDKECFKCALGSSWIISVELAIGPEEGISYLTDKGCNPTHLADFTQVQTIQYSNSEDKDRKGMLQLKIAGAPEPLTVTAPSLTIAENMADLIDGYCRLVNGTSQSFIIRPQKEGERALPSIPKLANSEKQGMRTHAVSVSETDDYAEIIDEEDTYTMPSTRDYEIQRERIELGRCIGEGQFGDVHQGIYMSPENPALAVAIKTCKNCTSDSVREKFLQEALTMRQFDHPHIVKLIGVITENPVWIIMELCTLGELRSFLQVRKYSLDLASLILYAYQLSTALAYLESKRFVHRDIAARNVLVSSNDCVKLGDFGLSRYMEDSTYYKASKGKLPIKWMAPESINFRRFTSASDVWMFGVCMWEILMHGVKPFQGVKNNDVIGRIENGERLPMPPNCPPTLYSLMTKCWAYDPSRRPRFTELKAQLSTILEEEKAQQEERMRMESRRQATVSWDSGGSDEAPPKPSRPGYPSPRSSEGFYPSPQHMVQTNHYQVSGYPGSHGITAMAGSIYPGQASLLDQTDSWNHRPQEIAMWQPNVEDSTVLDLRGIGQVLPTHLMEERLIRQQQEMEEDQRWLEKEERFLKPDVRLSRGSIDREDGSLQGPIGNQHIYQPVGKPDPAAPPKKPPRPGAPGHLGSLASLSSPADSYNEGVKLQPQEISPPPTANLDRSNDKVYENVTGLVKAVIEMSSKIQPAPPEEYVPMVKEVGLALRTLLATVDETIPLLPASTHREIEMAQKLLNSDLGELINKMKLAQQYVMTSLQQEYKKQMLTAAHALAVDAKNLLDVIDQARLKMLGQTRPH
Luciferin 4-monooxygenase (Photinus pyralis), sequence (P08659 whole entry, looked up): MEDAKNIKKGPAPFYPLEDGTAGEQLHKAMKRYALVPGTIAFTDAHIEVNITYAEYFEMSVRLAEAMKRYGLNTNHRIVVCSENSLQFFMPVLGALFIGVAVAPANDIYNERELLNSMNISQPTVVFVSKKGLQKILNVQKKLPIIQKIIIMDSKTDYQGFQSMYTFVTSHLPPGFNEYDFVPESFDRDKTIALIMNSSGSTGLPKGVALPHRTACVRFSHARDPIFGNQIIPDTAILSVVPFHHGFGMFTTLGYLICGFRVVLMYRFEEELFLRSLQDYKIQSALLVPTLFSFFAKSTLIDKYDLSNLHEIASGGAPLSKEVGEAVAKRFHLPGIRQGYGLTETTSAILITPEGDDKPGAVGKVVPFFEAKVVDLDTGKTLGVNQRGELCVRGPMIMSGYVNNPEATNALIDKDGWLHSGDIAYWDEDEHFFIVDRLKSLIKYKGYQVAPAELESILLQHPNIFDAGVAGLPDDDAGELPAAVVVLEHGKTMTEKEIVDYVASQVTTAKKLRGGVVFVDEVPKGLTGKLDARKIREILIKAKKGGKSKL
Torsin-1A (Homo sapiens), sequence (O14656 whole entry, looked up): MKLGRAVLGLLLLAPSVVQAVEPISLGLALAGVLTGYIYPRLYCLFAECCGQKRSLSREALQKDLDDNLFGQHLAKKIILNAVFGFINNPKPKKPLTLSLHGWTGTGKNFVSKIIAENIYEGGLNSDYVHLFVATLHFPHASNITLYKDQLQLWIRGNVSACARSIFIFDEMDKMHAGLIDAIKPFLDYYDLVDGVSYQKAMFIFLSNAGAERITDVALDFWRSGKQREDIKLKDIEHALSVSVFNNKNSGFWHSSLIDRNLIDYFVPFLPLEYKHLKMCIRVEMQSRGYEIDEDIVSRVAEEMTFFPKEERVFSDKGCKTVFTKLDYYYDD
Streptavidin (Streptomyces avidinii), sequence (P22629 whole entry, looked up): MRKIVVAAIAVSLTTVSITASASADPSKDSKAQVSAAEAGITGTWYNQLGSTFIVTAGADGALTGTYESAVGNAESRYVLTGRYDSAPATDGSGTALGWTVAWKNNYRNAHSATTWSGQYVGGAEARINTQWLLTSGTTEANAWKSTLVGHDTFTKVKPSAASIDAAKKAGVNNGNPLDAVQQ
Follistatin (Homo sapiens), sequence (P19883 whole entry, looked up): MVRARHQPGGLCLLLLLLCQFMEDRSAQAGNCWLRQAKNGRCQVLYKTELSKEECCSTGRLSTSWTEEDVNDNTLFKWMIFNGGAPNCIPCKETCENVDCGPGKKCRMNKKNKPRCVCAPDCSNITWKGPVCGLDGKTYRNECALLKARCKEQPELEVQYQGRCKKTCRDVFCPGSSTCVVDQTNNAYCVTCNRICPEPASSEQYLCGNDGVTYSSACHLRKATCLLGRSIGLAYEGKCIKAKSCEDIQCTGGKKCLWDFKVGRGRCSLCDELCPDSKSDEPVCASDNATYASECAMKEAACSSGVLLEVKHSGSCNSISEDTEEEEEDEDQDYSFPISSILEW
Fibroblast growth factor 2 (Homo sapiens), sequence (P09038 whole entry, looked up): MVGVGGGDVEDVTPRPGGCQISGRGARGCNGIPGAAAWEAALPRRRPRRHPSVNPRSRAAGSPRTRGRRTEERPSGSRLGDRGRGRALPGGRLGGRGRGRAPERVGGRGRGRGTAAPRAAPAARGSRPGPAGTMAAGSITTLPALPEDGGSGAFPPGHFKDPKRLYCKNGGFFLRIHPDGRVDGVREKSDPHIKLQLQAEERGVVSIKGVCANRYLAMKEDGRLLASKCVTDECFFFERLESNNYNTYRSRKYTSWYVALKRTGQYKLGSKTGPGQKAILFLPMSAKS

Take `[N-]=[N+]=NCc1ccccc1[C@H]1OC(c2ccc(OCCCO)cc2)=N[C@@]1(Cc1ccccc1N=[N+]=[N-])C(=O)NCc1ccccc1`: the composite z-score in test [1] is 0.859; in test [2] it was 1.18; in test [3], 0.636; in test [4] it was 0.82; in test [5] it was 1.03; in [6], 0.299. Moreover, the composite z-score in [8] is 0.0912; in test [9] it was 1; in [11] it was 0.928; in [16], 0.303; in [17] it was 0.671; in test [18], 0.22. In addition, the composite z-score in test [19] is 0.681; in test [20] it was 0.033. Also, the z-score in test [7] was 0.623; in test [10], -1.17 (inactive); in test [12] it was -3.99 (inactive); in test [13] it was -0.358 (inactive); in [14], 1.74 (inactive); in test [15] it was -0.676 (inactive).
As for `O=C(NCC(F)(F)F)[C@@H]1c2ccccc2C(=O)N(Cc2ccccc2Cl)[C@H]1c1ccc(CO)cc1`, the composite z-score is 0.752 in [1]; -0.778 in test [2]; -0.844 in test [3]; -0.81 in [4]; -0.607 in [5]; -0.434 in [6]. Further, the composite z-score in [8] is -1.23; in [9], -0.742; in test [11], -0.234; in test [16] it was -1.38; in test [17], -0.176; in test [18], -0.495. In addition, the composite z-score in test [19] is 0.986; in test [20], -0.59. For the same compound, the z-score in test [7] is 0.97; in test [10], -0.565 (inactive); in [12] it was 0.197 (inactive); in test [13], 0.072 (inactive); in test [14] it was 0.414 (inactive); in test [15], -0.65 (inactive).
On to `COCCOC(=O)N1C(=O)[C@@]2(c3cc(C#CC4=CCCCC4)ccc31)[C@H](C(=O)NC[C@H](O)c1ccccc1)[C@H]1C(=O)O[C@H](c3ccccc3)[C@H](c3ccccc3)N1[C@@H]2c1ccccc1OCCO`, for which the composite z-score was determined as 0.69 in [1]; 1.17 in test [2]; 0.985 in test [3]; 0.943 in [4]; 1.34 in test [5]; 0.825 in [6]. In addition, the composite z-score in [8] was determined as 1.09; in test [9], 1.09; in test [11], 0.255; in test [16], 0.634; in [17], 0.243; in test [18] it was 0.453. Also, the results for the composite z-score in [19] and in [20] were 0.509 and 1.53, respectively. Besides, the z-score in test [7] is -1.49; in test [10] it was -0.855 (inactive); in test [12], -5.75 (inactive); in test [13] it was 0.423 (inactive); in [14] it was 0.48 (inactive); in test [15] it was -0.99 (inactive).
Take `Cc1ccccc1C(O)C1C=CC2C(=O)N(c3ccccc3)C(=O)C2N1Nc1ccc(C#N)cc1` (stereo not given): the composite z-score was 2.68 in [1]; 1.21 in test [2]; 0.842 in test [3]; 0.523 in test [4]; 0.683 in test [5]; 0.302 in test [6]. Also, the composite z-score in [8] is 0.0979; in [9] it was 1; in test [11], 0.51; in test [16] it was 2.17; in test [17], 0.816; in test [18], 0.261. In addition, the composite z-score is 1.58 in test [19] and -0.442 in [20]. The z-score is -0.638 in test [7]; -1.33 (inactive) in test [10]; 0.466 (inactive) in test [12]; -1.14 (inactive) in [13]; -0.133 (inactive) in [14]; 1.66 (inactive) in [15].
As for `C=CC[C@]1(C(=O)O)N=C(c2ccc(OCCCO)cc2)O[C@H]1c1ccccc1N=[N+]=[N-]`, the composite z-score is 0.258 in test [1]; -0.171 in [2]; 0.0806 in test [3]; -0.17 in test [4]; -0.0493 in test [5]; -0.124 in test [6]. The composite z-score in test [8] is -1.09; in [9], 0.0828; in test [11] it was 0.477; in test [16] it was 1.27; in test [17] it was -0.026; in [18], 0.0545. Moreover, the composite z-score is 0.125 in [19] and -0.373 in [20]. Also, the z-score in test [7] is 1.28; in test [10] it was -12.3 (active); in test [12], -0.426 (inactive); in [13] it was 1.09 (inactive); in [14] it was 0.629 (inactive); in [15], -1.32 (inactive).
